# Screening results (PubChem)
# The list is not random: actives were taken first. Their share in the collection is about 21%.
# Pf growth 48h = Primary qHTS for delayed death inhibitors of the malarial parasite plastid, 48 hour incubation. Potency, µM (series often up to 28.7 µM), most hits filed as inhibitors. 310,000 compounds, 5.9% hits. P. falciparum luciferase growth in erythrocytes, 48 h
#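 Parasite viability was followed by luminescence of a genomically integrated firefly luciferase. Cultures held 0.1% parasitemia at 2% hematocrit (final), incubated under 5% CO2 at 37 C.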
# Shiga inhibitor = A qHTS for Small Molecule Inhibitors of Shiga Toxin | Vero cells, Shiga toxin protein synthesis inhibition reporter | inhibition, % at 38.7 µM | 290,000 compounds, 9.2% hits; in the data active = inhibition mostly above about 28%, no sharp cut-off; inactive = mostly below about 43%
# CHX counter = Cycloheximide Counterscreen for Small Molecule Inhibitors of Shiga Toxin. 300,000 compounds, 12% hits. max response, %. cell reporter, cycloheximide protein synthesis inhibition counterscreen; in the data active = max response mostly above about 13%, no sharp cut-off; inactive = mostly below about 14%; note: read at 38.3 µM for the half of the compounds with a filed dose
# Pf growth 96h = Primary qHTS for delayed death inhibitors of the malarial parasite plastid, 96 hour incubation | P. falciparum luciferase reporter growth, 96 h | Potency, µM (top dose mostly 28.7 µM), hits mostly inhibitors | 320,000 compounds, 6.9% hits
#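 Luminescence readout: decreased luciferase signal marks inhibited growth of reporter-expressing P. falciparum in infected red cells (2% hematocrit, 0.05% parasitemia final), exposed to compound two generations (96 h, 37 C, 5% CO2).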
# NS1 function inh = qHTS Assay for Inhibitors of Influenza NS1 Protein Function; Potency, µM (series often up to 46.1 µM); 270,000 compounds, 0.4% hits; AID 2326, 2010; calls by dose curve; note: actives are rising curves; nearly all actives have a fitted effect of over 50% in size
#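 Read-out: OD600 growth recovery of NS1-expressing budding yeast. Cells grown overnight at 30C in -URA glucose medium, washed, resuspended and diluted 1:100 in 2% galactose assay medium, pH 6.0. Same strain lacking NS1 served as positive control.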
# A number is an active result; 0 = inactive; ? = inconclusive; - = no result given; + = active, no number; [ ] = remark or other dose. Unless noted, calls come from the whole dose curve; as a rule, active = well fitted inhibition curve with a large enough effect; inconclusive = small, poorly fitted or top-dose-only effect, or another doubt; inactive = no such curve, though single readings can be large or run the other way.
SMILES,Pf growth 48h,Shiga inhibitor,CHX counter,Pf growth 96h,NS1 function inh
O=c1c2c3c(sc2nc(NCCOCCO)n1Cc1ccco1)CCCCC3,?,0,0,?,0
Cc1ccc(OCc2nnc(N)s2)cc1,0,27,28,?,0
COC(=O)C1C(c2ccc(OC)c(OC)c2)NC(c2ccc(OC)c(OC)c2)C(C(=O)OC)S1(=O)=O (stereo not drawn),0,0,0,?,0
O=C(N1CCN(c2ccc(F)cc2)CC1)C1(c2cccs2)CCOCC1,0,0,0,0,0
O=C(NCCC1=CCCCC1)C(=O)NCc1ccncc1,0,0,0,0,0
CC[C@H]1CC[C@H]2[C@@H]3CC=C4C[C@H](OC(C)=O)[C@@H](N)C[C@@]4(C)[C@H]3CC[C@@]12C,-,-,-,-,0
CCn1nnnc1SCC(=O)Nc1nc2ccc(OC)cc2s1,0,+,25,0,0
Cc1ccc(C2=Nc3ccccc3N(C(=O)c3ccccc3)C(C)C2)cc1 (stereo not drawn),?,0,0,12µM,0
Cc1ccccc1C(=O)O/N=C(\N)c1ccccc1,0[0.00184 µM],0,21,0,0
CCN(CC)CCCNC(=O)c1cc2c(=O)n(C)c3ccccc3c2n1C,-,0,0,10.4µM,0
CCCC(=O)Nc1c(C)nn(C(=O)CCC)c1C,0,0,0,0,0
Cn1cccc1-c1nc2ccc([N+](=O)[O-])cc2[nH]1,0,40,33,0,0
CCOC(=O)c1c(-c2ccc(OC)cc2)csc1NC(=O)CCN1CCOCC1,12µM,0,0,5.9µM,0
c1ccc(-c2cn3c(n2)-c2ccccc2C3)cc1,0,45,26,0,0
COC(C/C=C/C(=O)COCc1ccccc1)OC,0,42,18,0,0
O=C(/C=C/c1ccccc1)NC(=S)Nc1ccc(CN2CCOCC2)cc1,0,0,0,0,0
COc1cc(C(=O)NC2CCCc3c2cnn3-c2ccccc2F)cc(OC)c1OC (stereo not drawn),?,0,0,3.3µM,0
O=C1N/C(=C\c2nc3ccccc3s2)c2ccccc21,0,75.5,62.1,0,0
CCN(CC)c1ccc(NC(=O)c2cc(Cl)ccc2OC)cc1,-,0,0,?,0
O=C(O)CSSCC(=O)O,-,-,-,-,0
CCCC(CCC)C(=O)Nc1cccc(C(=O)O)c1,0,0,0,-,0
Cc1nc(-c2ccc(C(=O)Nc3cccc(Br)c3)cc2)cs1,0,56.1,33.3,0,0
Cc1ccc(-c2nc3ccccc3[nH]2)cn1,0,31.6,21.8,0,0
Cc1cccc(C(=O)N2CCN=C2SCc2ccc([N+](=O)[O-])cc2)c1,0,0,0,0,-
CCOc1ccccc1NC(=O)C(OC(=O)c1ccc(O)cc1)c1ccccc1 (stereo not drawn),11.7µM,0,0,?,0
SMILES,Pf growth 48h,Shiga inhibitor,CHX counter,Pf growth 96h,NS1 function inh
CCCOc1ccc(CCc2n[nH]c(=S)n2Cc2ccccc2)cc1,5.9µM,0,0,0,0
Cc1noc(C)c1CSCC(=O)Nc1ccc(S(=O)(=O)C(F)F)cc1,0,-,-,4.7µM,-
O=C(c1cccc(Br)c1)c1cn(-c2ccccc2)nc1C(=O)c1ccccc1,4.65µM,0,0,?,0
CCCCNC(=S)Nc1ccc2nc(N3CCN(CC)CC3)cc(C)c2c1,0[0.00184 µM],0,0,?,0
COc1ccc(N(C(=O)Cn2nnc3ccccc32)C(C(=O)NCc2ccco2)c2ccc(C)o2)cc1 (stereo not drawn),?,0,30.3,?,0
CC(Cl)C(=O)Nc1c2c(nn1-c1ccccc1)CSC2 (stereo not drawn),0,0,0,0,0
CC(C(=O)OCC(=O)c1ccc(Br)cc1)N1C(=O)C2C3CCC(C3)C2C1=O (stereo not drawn),0,0,0,12µM,0
CC(=O)Nc1ccc(C2=CC(=O)CC(C)(C)C2)cc1,0,-,-,0,-
Brc1ccc(-c2csc(-c3c[nH]c4ccccc34)n2)cc1,0,86,34,0,0
CNC(=S)Nc1cccc(-c2cnc3ccccc3n2)c1,0,58,26,0,0
Cc1ccc(CN2CCC(Oc3cccc(C(=O)N(C)CCN(C)C)c3)CC2)cc1C,9.3µM,-,0,0,0
COc1ccc(C)cc1S(=O)(=O)N(C)CC(=O)NC1CCCCC1,0,0,0,-,0
Cc1cc(-c2cc(C(=O)O)c3ccccc3n2)c(C)s1,0,0,0,1.65µM,0
Cc1cccc(/C=C2\CCC(C3CCCC3)C2=O)c1 (stereo not drawn),0,0,15,0,0
CCN(C(=O)COC(=O)c1cccn1C)C1CCS(=O)(=O)C1 (stereo not drawn),0,0,0,0,-
COc1ccc(C(=O)CN2C(=O)c3ccccc3C2=O)c(OC)c1,0,0,15,0,0
Cc1ccc(-c2nn3c(C)nnc3c3ccccc23)cc1S(=O)(=O)NCCO,0,0,0,0,0
O=C(COC(=O)/C=C/c1cccs1)Nc1nc(-c2cccc(Br)c2)cs1,0,0,0,0,0
CC(=O)N1N=C(c2ccncc2)CC1c1ccccc1O (stereo not drawn),0,0,0,?,0
CCOC(=O)Cc1csc(NC(=O)c2ccc(C)cc2)n1,0,90.9,33.6,0,0
N#Cc1c(N2CCCC2)nc(N)c2c(N)nc(N3CCCC3)cc12,?,47,31,?,0
CO,0,-,-,0,-
COc1cccc(CNCC2CCCO2)c1 (stereo not drawn),0,-,0,0,0
C/C(=C\C(=O)O)C(=O)Nc1nccs1,-,0,0,?,0
CCOc1ccc(Nc2cc(C)nc(N3CCOCC3)n2)cc1,0,0,0,0,0
SMILES,Pf growth 48h,Shiga inhibitor,CHX counter,Pf growth 96h,NS1 function inh
COc1ccc(C(=O)NCCc2ccccc2)cc1[N+](=O)[O-],0,50.1,31.6,0,0
CCc1ccccc1NC(=O)c1cc(C)no1,0,0,0,0,0
Cc1ccccc1C(=O)OCc1nnc(-c2ccc(Cl)cc2)o1,0,45.3,24.8,0,-
Cc1ccc(C)c(N2CC(O)(c3cccs3)[N+]3=C2CCCC3)c1 (stereo not drawn),10µM,0,0,?,-
C[C@H]1CC[C@@H]2[C@@H](C)[C@H]3C(CC4C5CC=C6CC(O[C@@H]7O[C@H](CO)C(O[C@@H]8O[C@@H](C)[C@H](O)[C@@H](O)[C@H]8O)[C@H](O)[C@H]7O[C@@H]7O[C@@H](C)[C@H](O)[C@@H](O)[C@H]7O)CC[C@]6(C)C5CC[C@@]43C)N2C1 (stereo partly drawn),-,0,0,-,-
O=C(NCCCNC(=O)c1ccc(-c2cc(Cl)ccc2Cl)o1)c1cnccn1,0,0,0,?,0
O=C(NCc1csc(-c2cccs2)n1)c1cccc(Cl)c1,0,0,14,0,0
O=C(N/N=C/c1ccoc1)c1cc(O)cc(O)c1,0,0,0,?,0
O=C(CN1C(=O)NC2(CCCCC2)C1=O)Nc1ccc2c(c1)CCC2,0,0,0,0,-
O=C(Nc1ncc(Cc2ccccc2Cl)s1)c1ccc(-c2cccc([N+](=O)[O-])c2)o1,?,0,0,0,0
O=C(COc1nncc2ccccc12)Nc1ccc(F)c(F)c1,0,0,0,?,0
